In assay [1] the target is Serine/threonine-protein kinase PAK 6 (Homo sapiens) (UniProt Q9NQU5). As to conditions: at 1 µM.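 Also: values are mean percent inhibition of PAK6 kinase.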
The test system of assay [2] is Tyrosine-protein kinase ABL1 (Homo sapiens), P00519 [E255K]. Particulars: at 0.1 µM.
Assay [3] shares this test system. Particulars: at 1 µM.
Assay [4] has as its system Tyrosine-protein kinase ABL1 (Homo sapiens), P00519 [H396P]. Particulars: at 0.1 µM.
Assay [5] shares this test system. As to conditions: at 1 µM.
The test system of assay [6] is Tyrosine-protein kinase ABL1 (Homo sapiens), P00519 [M351T]. As to conditions: at 0.1 µM.
Assay [7] shares this test system. As to conditions: at 1 µM.
Assay [8] has as its system Tyrosine-protein kinase ABL1 (Homo sapiens), P00519 [Q252H]. As to conditions: at 0.1 µM.
The test system is the same in assay [9]. As to conditions: at 1 µM.
In assay [10] the test system is Tyrosine-protein kinase ABL1 (Homo sapiens), P00519 [T315I]. Particulars: at 0.1 µM.

Chain of Serine/threonine-protein kinase PAK 6 (Homo sapiens) (Q9NQU5 whole entry, looked up): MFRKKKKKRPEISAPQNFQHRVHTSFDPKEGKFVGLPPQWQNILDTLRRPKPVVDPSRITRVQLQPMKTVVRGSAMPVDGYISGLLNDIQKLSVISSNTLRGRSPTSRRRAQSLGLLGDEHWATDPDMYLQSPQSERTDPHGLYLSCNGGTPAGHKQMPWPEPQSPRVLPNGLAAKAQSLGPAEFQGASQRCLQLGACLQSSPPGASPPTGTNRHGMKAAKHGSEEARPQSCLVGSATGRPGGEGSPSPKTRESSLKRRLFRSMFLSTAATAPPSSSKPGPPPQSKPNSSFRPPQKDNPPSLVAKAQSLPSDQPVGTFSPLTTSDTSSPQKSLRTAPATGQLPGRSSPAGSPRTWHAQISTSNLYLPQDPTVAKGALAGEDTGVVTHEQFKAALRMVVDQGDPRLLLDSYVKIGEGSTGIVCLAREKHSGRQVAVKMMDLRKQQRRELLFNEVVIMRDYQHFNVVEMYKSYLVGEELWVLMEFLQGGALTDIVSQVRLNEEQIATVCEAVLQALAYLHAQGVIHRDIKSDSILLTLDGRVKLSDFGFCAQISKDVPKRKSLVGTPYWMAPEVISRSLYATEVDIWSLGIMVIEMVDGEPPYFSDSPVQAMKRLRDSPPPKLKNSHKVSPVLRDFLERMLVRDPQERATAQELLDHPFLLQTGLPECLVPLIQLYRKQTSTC

Usually inhibition stands for the drop in the measured response relative to a control, in per cent. Consider `COc1cccc(-n2ncc3c(N/N=C/c4ccc(S(C)(=O)=O)cc4)ncnc32)c1`, for which the inhibition in [1] amounted to 5.24%; in assay [2], 79%; in [3], 93.4%; in assay [4], 85.2%; in assay [5] it was 94.1%; in assay [6], 84.9%. Moreover, the inhibition in [7] stood at 95.5%; in assay [8] it was 87.2%; in assay [9], 95%; in [10], 49.4%.
With `COc1cc(/C=N/Nc2ncnc3c2cnn3C(C)C)ccc1O`, the inhibition in assay [2] was 21.7%; in [3], 71%; in assay [4], 34.7%; in [5], 80.7%; in [6], 34.7%; in [7], 80.5%. Besides, the inhibition stood at 35.4% in assay [8], 81.6% in assay [9] and 9.92% in assay [10].
Regarding `NS(=O)(=O)c1ccc(Nc2cc(-c3cccc(O)c3)n[nH]2)cc1`, the inhibition was -5.13% in assay [1]; 4.46% in assay [2]; 7.4% in assay [3]; 5.03% in assay [4]; 5.99% in [5]; 4.35% in assay [6]. For the same compound, the inhibition amounted to 4.29% in assay [7], 5.44% in [8], 5.74% in assay [9] and 4.08% in [10].
With `N#Cc1c(NC(=O)c2ccccc2F)sc2c1CCCC2`, the inhibition in assay [1] was 3.35%; in [2], -0.62%; in assay [3] it was 1.08%; in assay [4], 0.3%; in [5] it was -1.4%; in assay [6], 0.7%. Further, the inhibition in [7] is 0.57%; in assay [8], -0.76%; in assay [9] it was -0.72%; in assay [10] it was -0.91%.
Turning to `CCCN1CCCC(c2ccc(Nc3nc(Nc4cc(F)ccc4C(N)=O)c4cc[nH]c4n3)c(OC)c2)C1` (stereo not drawn), the inhibition in assay [1] is -5.69%; in assay [2], 3.9%; in [3] it was 5.75%; in assay [4], 5.07%; in assay [5], 4.96%; in assay [6], 1.54%. Moreover, the inhibition stood at 5.35% in assay [7], 4.96% in [8], 7.24% in assay [9] and 4.52% in assay [10].
On to `CN(C)C(=O)O[C@@H]1CN[C@@H](C#Cc2cc3ncnc(Nc4ccc(OCc5cccc(F)c5)c(Cl)c4)c3s2)C1`, for which the inhibition is -6.9% in assay [1]; -0.68% in [2]; 2.16% in [3]; -0.68% in assay [4]; -1.23% in [5]; -1.17% in [6]. Moreover, the inhibition in assay [7] was 0.01%; in [8], 2.52%; in assay [9], 2.17%; in assay [10] it was -0.5%.
Turning to `COC(=O)c1cncc(/C=C/c2c(C)cc(O)cc2C)c1`, the inhibition in assay [1] is 7.57%; in assay [2], 6.85%; in assay [3] it was 38%; in assay [4], 13.3%; in assay [5], 60%; in assay [6], 15.9%. Besides, the inhibition in [7] worked out at 66.3%; in [8], 15.9%; in [9] it was 64.1%; in assay [10], 4.16%.
Consider `Cc1cc(-c2ccccn2)cc(C)c1/C=C/c1cncc(-c2nn[nH]n2)c1`, for which the inhibition in [1] is -5.17%; in assay [2], -0.88%; in assay [3] it was 3.22%; in [4], 3.18%; in [5], 8.77%; in [6], 0.81%. The inhibition in assay [7] turned out to be 5.63%; in assay [8], 3.34%; in assay [9] it was 9.01%; in assay [10] it was 0.21%.
For `COc1ccc2ncnc(Nc3ccc(OCc4ccccc4)cc3)c2c1`, the inhibition in assay [2] was 1.91%; in [3], 2.75%; in [4], 1.73%; in assay [5], 4.61%; in assay [6], -1.29%; in assay [7] it was 2.67%. Further, the values for the inhibition in assay [8], in assay [9] and in assay [10] were 0.25%, 4.68% and 0.02%, respectively.
On to `Cc1ccc(C(=O)NC2CC2)cc1-c1ccc2[nH]ncc2c1`, for which the inhibition is -8.86% in assay [1]; -0.87% in assay [2]; -0.81% in [3]; -1.68% in [4]; 1.02% in assay [5]; 1.39% in assay [6]. In addition, the inhibition in assay [7] was 2.89%; in [8] it was -1.32%; in assay [9] it was 2.09%; in assay [10] it was -2.71%.
As for `[O-][S+]1CCN(Cc2ccc(-c3ccc4ncnc(Nc5ccc(OCc6ccccc6)c(Cl)c5)c4c3)o2)CC1`, the inhibition in assay [1] was -2.46%; in assay [2], 1.62%; in assay [3], 1.35%; in assay [4] it was 1.53%; in assay [5] it was 2.74%; in assay [6], 0.68%. Moreover, the inhibition is 2.75% in assay [7], 2.06% in assay [8], 3.61% in [9] and 0.16% in assay [10].
Regarding `Cc1ccc2c(c1)/C(=N/Nc1ccc(S(N)(=O)=O)cc1)C(=O)N2`, the inhibition is -8.53% in assay [1]; 0.74% in [2]; 3.57% in [3]; -0.31% in assay [4]; 5.97% in assay [5]; 0.64% in assay [6]. Also, the inhibition is 8.33% in [7], 1.64% in assay [8], 7.52% in assay [9] and 1.43% in [10].
On to `NC(=O)c1cccc(Nc2nccc(Nc3cccc(F)c3)n2)c1`, for which the inhibition in [1] is -5.46%; in assay [2], 7.73%; in assay [3], 47%; in assay [4], 9.26%; in assay [5], 56.1%; in assay [6] it was 9.02%. Besides, the inhibition came out at 57.7% in assay [7], 9.5% in [8], 53.9% in [9] and 1.3% in assay [10].
Consider `CN(c1ccc(NC(=O)Nc2ccc(OC(F)(F)F)cc2)cc1)c1ccnc(Nc2cccc(S(N)(=O)=O)c2)n1`, for which the inhibition in [1] was -2%; in assay [2], 17.2%; in assay [3] it was 65.3%; in [4] it was 47.6%; in assay [5], 86.9%; in assay [6] it was 64.9%. Further, the inhibition was found to be 91.2% in assay [7], 65.8% in assay [8], 90.2% in [9] and 48.7% in [10].
As to `COc1cc2ncn(-c3cc(OCc4ccccc4S(C)(=O)=O)c(C#N)s3)c2cc1OC`, the inhibition amounted to 9.78% in assay [1]; 9.96% in assay [2]; 46.7% in assay [3]; 12.2% in assay [4]; 49.5% in assay [5]; 9.97% in assay [6]. Moreover, the inhibition stood at 49.6% in assay [7], 10% in [8], 43.9% in [9] and 6.41% in assay [10].
Take `FC(F)(F)c1ccc(-c2nn3ncccc3c2-c2ccnc(Nc3ccc4c(c3)OCCO4)n2)cc1`: the inhibition in assay [1] was 15.5%; in assay [2], -0.31%; in assay [3], 0.99%; in [4], 0.37%; in [5], 8.02%; in assay [6], 1.83%. The inhibition was determined as 13.9% in [7], 2.75% in assay [8], 8.01% in assay [9] and 1.73% in [10].
In the case of `Cc1cc(Cl)cc2c1NC(=O)C2=NNc1ccc(S(N)(=O)=O)cc1`, the inhibition in assay [1] was -1.69%; in assay [2], 1.25%; in [3], 5.11%; in assay [4] it was 2.97%; in assay [5], 8.01%; in assay [6], -0.27%. The inhibition in [7] worked out at 6.65%; in assay [8] it was 4.15%; in assay [9], 7.11%; in assay [10], 1.38%.

Source of the values: ChEMBL document CHEMBL1961873, “Compounds: GSK PKIS; Assays: Nanosyn kinase panel” (2012).
